Only some compounds are listed: those with a hit (about 6.9% of all), similar ones and a draw of the others.
SKKanGAS inh: blocks kanamycin growth of S. pyogenes SKKanGAS strain | BacTiter-Glo, 6 h | inhibition, % at 7.5 µM | 1.3% of 300,000 active;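 active = mean replicate score, as percent of positive control median, at least 50; inconclusive = mean below 50 but one replicate at or above 50; inactive = mean and every replicate below 50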;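 also: strain carries kanamycin resistance gene driven by streptokinase promoter and grows in 40 µg/ml kanamycin; loss of luminescence reflects streptokinase promoter inhibition or plain growth inhibition; 0% = median of DMSO wells and 100% = positive control at its reference dose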
GRIN3A LBD mod: modulates the human NR3A ligand-binding domain; AID 1259313; NR3A LBD differential scanning fluorimetry, Tm shift; 0% = protein alone, 100% = glycine-bound protein; Tm shift relative to glycine control, % at 25 µM; 2.5% of 340,000 active;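 active = melting temperature shift of at least 10% of the positive control shift, at one fixed dose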
Beta cell apopt: beta cell apoptosis inhibition. INS-1E cytokine-induced death, ATP luminescence, 48 h; percent of positive-control rescue, neutral wells zero. protection from apoptosis, % (test concentration not listed). 0.8% of 300,000 active;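 active = Every replicate reaches about 75%, or at least half do and their mean reaches it too, limit read from the data; inconclusive = At least half of replicates reach the limit but their mean does not; inactive = Under half of replicates reach the limit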;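 also: 0% = cytokine-treated negative control wells and 100% = positive control rescue; higher means more ATP so stronger rescue from cytokine killing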
Mdm2 MdmX PPI: inhibitors of human Mdm2/MdmX interaction. AID 485346. SaOS-2 split-luciferase Mdm2/MdmX complementation, luminescence. inhibition, % at 8 µM. O15151+Q00987. 3% of 330,000 active;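 active = inhibition of at least 50% at 8 µM in the primary screen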
Target sequence (O15151 whole entry, looked up): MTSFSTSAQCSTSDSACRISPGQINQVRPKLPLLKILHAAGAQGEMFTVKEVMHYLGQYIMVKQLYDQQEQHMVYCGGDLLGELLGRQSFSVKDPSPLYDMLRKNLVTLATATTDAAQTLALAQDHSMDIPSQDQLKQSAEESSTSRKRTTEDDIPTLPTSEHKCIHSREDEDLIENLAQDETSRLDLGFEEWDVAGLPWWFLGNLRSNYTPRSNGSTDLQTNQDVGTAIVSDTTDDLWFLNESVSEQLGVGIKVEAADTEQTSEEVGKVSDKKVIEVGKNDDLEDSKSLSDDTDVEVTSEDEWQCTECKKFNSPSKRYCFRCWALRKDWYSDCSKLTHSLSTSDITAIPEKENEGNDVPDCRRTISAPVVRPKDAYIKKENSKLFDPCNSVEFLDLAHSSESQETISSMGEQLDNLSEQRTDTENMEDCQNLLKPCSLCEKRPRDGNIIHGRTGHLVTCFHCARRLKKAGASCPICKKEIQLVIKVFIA
Target sequence (Q00987 whole entry, looked up): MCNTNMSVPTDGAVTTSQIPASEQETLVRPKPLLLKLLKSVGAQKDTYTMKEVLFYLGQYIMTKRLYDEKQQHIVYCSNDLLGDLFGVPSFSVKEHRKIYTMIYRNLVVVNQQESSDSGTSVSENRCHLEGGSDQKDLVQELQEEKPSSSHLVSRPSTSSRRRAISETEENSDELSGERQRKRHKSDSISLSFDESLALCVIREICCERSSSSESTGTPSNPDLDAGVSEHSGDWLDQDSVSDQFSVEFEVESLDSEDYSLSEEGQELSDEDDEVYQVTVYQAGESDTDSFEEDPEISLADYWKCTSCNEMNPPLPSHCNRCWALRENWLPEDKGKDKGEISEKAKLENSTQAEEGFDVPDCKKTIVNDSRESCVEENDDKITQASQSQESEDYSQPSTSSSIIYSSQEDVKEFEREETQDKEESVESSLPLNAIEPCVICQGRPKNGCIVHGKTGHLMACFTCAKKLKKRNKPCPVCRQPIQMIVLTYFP
MPTP inh: blocks calcium-induced mitochondrial swelling; inhibition, % at 10 µM; AID 602449; 1.4% of 360,000 active; isolated mouse mitochondria, Ca2+ swelling absorbance, 30 min;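 active = inhibition of 50% or more, scaled per plate between neutral and stimulator controls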;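 also: 0% = DMSO wells given calcium and 100% = 1 mM EGTA wells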
CSC inhib: blocks cancer stem cells; cancer stem cell-like cells viability, luminescence; inhibition, % at 7.5 µM; 1.1% of 300,000 active; AID 2717; in the data active = inhibition above about 75%; inconclusive = no clear call, values can overlap the other calls; tested in HMLE shEcad cells
Mdm2-MdmX conf: human Mdm2/MdmX binding inhibition, confirmed; shares compounds with Mdm2 MdmX PPI; luminescent assay; inhibition, % at 8 µM; 55% of 10,000 active; in the data active = inhibition above about 40%
FLuc counter: counter-screen for Mdm2/MdmX inhibitors: full-length luciferase; shares compounds with Mdm2 MdmX PPI; SaOS-2 full-length luciferase counterscreen, luminescence; inhibition, % at 8 µM; 77% of 6,200 active; AID 504607;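 active = mean inhibition at 8 µM reaching about 37%, which flags the compound as non-specific, limit read from the data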;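 also: p53-null SaOS-2 cells with luciferase driven by a doxycycline-inducible promoter; compound on cells about two nights before reading with doxycycline added after day one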
* marks the source's active call; other numbers are inactive results; ? = inconclusive; . = no result given.

SMILES	SKKanGAS inh	GRIN3A LBD mod	Beta cell apopt	Mdm2 MdmX PPI	MPTP inh	CSC inhib	Mdm2-MdmX conf	FLuc counter
CN(C)/N=C/C=C1\CCC/C(=C\c2ccc(F)c(F)c2)C1=O	-12	5	19	77*	-1	85*	28	44*
O=C(c1ccccc1)c1nn(-c2ccc(Cl)cc2)c(=O)cc1C(F)(F)F	2	-1	11	95*	-2	108*	78*	56*
Cc1ccc(C)c(N2CCN(C(=O)COc3cc(=O)n(C)c4ccccc34)CC2)c1	4	-1	2	29	14	-11	.	.
COc1ccc(/C=C2\SC(=S)N(CCCC(=O)Nc3ccc(O)cc3)C2=O)cc1	0	5	2	76*	15	53	66*	54*
CC(=O)OCC1=C(C(=O)O)N2C(=O)C(NC(=O)CC(C)c3ccccc3)C2SC1 (stereo not given)	.	2	-7	1	-1	.	.	.
CCOC(=O)[C@H]1[C@H]2COc3ccccc3[C@@H]2N2C(=O)c3c(C)cc(C)cc3NC(=O)[C@@]12C	.	-3	11	21	0	19	.	.
N/C(Cc1ccc([N+](=O)[O-])cc1)=N\OC(=O)c1cccc(Br)c1	-6	-15	-6	61*	1	-5	7	.
O=C(Nn1cnc2ccccc2c1=O)c1ccc([N+](=O)[O-])cc1	-13	-1	-3	-26	-2	-9	.	.
CCN(CC(=O)NC1CCS(=O)(=O)C1)S(=O)(=O)c1ccc(Cl)c(C(F)(F)F)c1 (stereo not given)	.	2	.	14	0	.	.	.
COc1ccc(C(C(=O)NC2CCCC2)N(C(=O)c2snc(-c3ccc(F)cc3)c2N)c2cccc(F)c2)cc1 (stereo not given)	3	6	7	62*	-6	21	7	.
COc1ccccc1CNC(=O)/C=C/c1ccc(Br)o1	1	-1	.	-6	1	.	.	.
O=c1oc2ccccc2cc1-c1ccc(O)cc1	-7	-8	-7	-95	1	4	.	.
CC(C)[C@]1(c2ccc(Cl)cc2)ON(c2ccccc2C(F)(F)F)C1=O	.	.	2	68*	.	58	34	56*
COc1ccc2oc(C(=O)Nc3ccc(S(=O)(=O)N(C)C4CCN(C)CC4)cc3)c(C)c2c1	-1	4	24	96*	-1	8	46*	47*
CSc1ccc(C(=O)C2CCCN(C(=O)CCc3c(C)nn(C)c3C)C2)cc1 (stereo not given)	1	0	29	11	2	-5	.	.
CCCn1c(NC(=O)c2ccco2)nc2ccccc21	-10	0	3	41	1	1	.	.
CCCCNC1C(CC)C(CCC)C(C#N)(C#N)C1(C#N)C#N (stereo not given)	-19	-1	-14	61*	-17	0	31	56*
COC(=O)N1C(=O)[C@@](CC(C)C)(c2ccccc2)N1C(=O)OC	1	.	-11	51*	.	38	14	.
CCOc1ccc(CCNC(=O)CCNS(=O)(=O)c2ccc3c(c2)CCN3C(C)=O)cc1OCC	6	1	0	34	-1	-8	.	.
CCN(CC)S(=O)(=O)c1cccc(-n2c(O)c(C=Nc3ccccc3C(=O)O)c3ccccc3c2=O)c1	36	-1	-16	67*	7	35	68*	37*
Cc1ccc2c(c1)C(c1ccc([N+](=O)[O-])cc1)=NNC(c1ccc(Br)cc1)=N2	13	-3	11	71*	1	14	-3	.
Cc1ccc(-c2csc(NC(=O)C[n+]3cc(-c4ccc(C)cc4)n4c3CCC4)n2)cc1	7	-1	11	56*	2	9	12	.
CCOC(=O)c1ccccc1NC(=O)COc1cc(=O)n(CC)c2ccccc12	6	-2	3	25	8	.	.	.
CC1(C)CCCN(Cc2c(O)ccc3c(=O)c(-c4nc5ccccc5s4)c(N)oc23)C1	14	4	2	14	8	?	.	.
Cc1ccc(-c2c(C(=O)O)c(C(=O)O)c3n2CSC3)cc1	0	0	0	-15	0	-9	.	.
COC(=O)C1=C(C(=O)OC)[C@@H]2N(Cc3ccccc3)c3ccccc3[C@@]23C[C@@H](C(=O)OC)N(C(=O)c2cc(C)oc2C)C3=N1	6	-5	2	57*	-2	26	7	.
